# Data taken from PubChem BioAssay (Tox21).
# Inconclusive results are not listed. Activity calls are given as the source filed them. Calls follow the shape of the dose curve; as a rule, active = well fitted activation curve with a large enough effect in the repeat runs; inconclusive = weak or mixed curves; inactive = flat fitted curve, though single readings scatter.
# Test: A CellTox Green Cytotoxicity Assay to monitor cytotoxicity in HEK293 cells - 40 hour (AID 1224871); also: nearly all actives have a fitted effect of over 45% in size
# Conditions: CellTox Green fluorescence; series mostly up to 76.8 µM; cytotoxicity increase: at the top concentration
# Outline: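 Homogeneous no-lysis format: HEK293 cell suspension mixed with CellTox Green reagent, seeded, incubated 5 h at 37 C/5% CO2, then dosed by pintool with compound in DMSO.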
# % is scaled to controls: 0 for no effect and ±100 for the full control effect.
row,Structure (SMILES),cytotoxicity increase
1,CCCCCC(=O)OCCc1ccccc1,8.33% (inactive)
2,CCCCCC(C)N (stereo unspecified),-12.4% [at 35.3 µM] (inactive)
3,COC(=O)C1=C(C)NC(C)=C(C(=O)OC(C)C)C1c1cccc2nonc12 (stereo unspecified),-9.72% [at 35.3 µM] (inactive)
4,CCC(C(=O)NC(=O)NC(C)=O)c1ccccc1 (stereo unspecified),4.38% [at 35.3 µM] (inactive)
5,CC[C@H]1OC(=O)[C@H](C)[C@@H](O[C@H]2C[C@@](C)(OC)[C@@H](O)[C@H](C)O2)[C@H](C)[C@@H](O[C@@H]2O[C@H](C)C[C@H](N(C)C)[C@H]2O)[C@](C)(OC)C[C@@H](C)C(=O)[C@H](C)[C@@H](O)[C@]1(C)O,-4.65% (inactive)
6,CC(=O)Oc1cccc(C)c1,3.6% [at 35.3 µM] (inactive)
